Source: PubChem BioAssay (National Center for Advancing Translational Sciences (NCATS))
IkB sig inh: IkB pathway inhibition in ABC-DLBCL cells. 110,000 tested, 0.04% active. ABC-DLBCL IkBa-CBG/CBR dual luciferase ratio, 4 h; response scale: scaled: untreated 0%, proteasome inhibitor 100%. Potency, µM (doses to about 57.1 µM), inactives show at the top dose IkBa stabilization activation. AID 445; active means well fitted curve in the direction sought with a large enough effect in the signal ratio, not every such curve was filed as active; inconclusive means small, poorly fitted or top-dose-only effect, or a change in a side signal; the % refers to the signal ratio;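 further: the direction sought is a rising ratio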
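Luminescence ratio of IκBα-fused green versus native red beetle luciferase in OCI-Ly3 cells, 4 h post-doxycycline with compound; red signal alone, scaled from basal (0%) to zero light (-100%), flagged nonspecific or cytotoxic effects.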
CRE-bla Fsk: CRE-bla signaling modulation under forskolin stimulation | CHO CRE-bla reporter (cAMP response element driving beta-lactamase), forskolin EC10, beta-lactamase ratio | Potency, µM (titrated, usually from 38.2 µM), without a hit: at the top dose activity change, negative = inhibition, usual class: activators | 71,000 tested, 2.5% active | AID 662; active means well fitted activation curve with a large enough effect in the signal ratio, with a control signal flat, not every such curve was filed as active; inconclusive means small, poorly fitted or top-dose-only effect, or effect the other way, or a change in a side signal; the % refers to the signal ratio; further: % of control where 0% means no effect
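Forskolin analogue NKH 477 at EC10 stimulated CRE-driven beta-lactamase in CHO cells alongside compound dilution series. Beta-lactamase was measured with CCF4, excitation 405 nm, emission ratio 460/530 nm.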
HEK293 cAMP cs: raises cAMP in parental HEK293 cells, TSHR agonist counter-screen; Potency, µM (series often up to 57.1 µM), for inactives: at the highest dose activation, usual class: activators; AID 938; parental HEK293 CNG cAMP sensor, membrane potential fluorescence; 73,000 tested, 2.5% active; further: % of control where 0% means no effect; nearly all actives have a fitted effect of over 55% in size
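Counterscreen for endogenous-receptor signalling: CNG-channel HEK 293 cells report cAMP rise by membrane depolarization. After 60 min dye equilibration with 100 uM RO 20-1724, compounds incubated 30 min before bottom-read fluorescence at 590 nm.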
TSHR agonist: agonists of human thyroid stimulating hormone receptor. HEK293-CNG-TSHR cells (CNG channel as cAMP sensor), membrane potential dye, cAMP. 73,000 tested, 0.48% active. P16473. AID 926. Potency, µM (titrated, usually from 57.1 µM), for the others: top-dose activation, most hits filed as activators; active means well fitted activation curve with a large enough effect in the main read-out, with a control signal flat, not every such curve was filed as active; inconclusive means small, poorly fitted or top-dose-only effect, or a change in a side signal; inactive means no such curve, though single readings can be large or run the other way; % of control where 0% means no effect;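 further: the control signal comes from parental cells without the receptor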
Target sequence (P16473 whole entry, looked up): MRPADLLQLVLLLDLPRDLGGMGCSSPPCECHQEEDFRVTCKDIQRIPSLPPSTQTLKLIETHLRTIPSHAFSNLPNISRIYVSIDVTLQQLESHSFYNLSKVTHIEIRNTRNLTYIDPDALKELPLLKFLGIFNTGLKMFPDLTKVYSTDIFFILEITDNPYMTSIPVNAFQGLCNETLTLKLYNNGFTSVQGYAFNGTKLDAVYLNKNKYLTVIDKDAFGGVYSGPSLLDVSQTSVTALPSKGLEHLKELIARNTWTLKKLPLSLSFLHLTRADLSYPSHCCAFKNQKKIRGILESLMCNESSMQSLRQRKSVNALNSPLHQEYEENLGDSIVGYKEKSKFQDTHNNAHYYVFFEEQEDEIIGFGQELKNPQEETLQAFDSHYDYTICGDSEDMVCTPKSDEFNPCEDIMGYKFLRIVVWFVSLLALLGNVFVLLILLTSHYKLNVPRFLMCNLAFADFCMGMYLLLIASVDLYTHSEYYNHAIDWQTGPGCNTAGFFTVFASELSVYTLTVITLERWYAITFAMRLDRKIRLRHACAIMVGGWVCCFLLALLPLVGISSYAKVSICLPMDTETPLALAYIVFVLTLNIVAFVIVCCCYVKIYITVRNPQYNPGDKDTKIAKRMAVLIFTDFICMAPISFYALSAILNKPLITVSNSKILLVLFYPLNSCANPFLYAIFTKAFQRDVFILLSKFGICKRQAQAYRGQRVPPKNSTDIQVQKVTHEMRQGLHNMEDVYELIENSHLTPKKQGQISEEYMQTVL
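HEK 293 cells stably expressing TSHR and a cAMP-gated CNG channel; parental CNG-only cells as counterscreen. Cells preloaded 60 min with membrane potential dye plus 100 uM RO 20-1724, then compound 30 min; fluorescence read at 590 nm.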
ERK AVP inh: vasopressin-driven ERK pathway inhibition; HEK293-V1b, vasopressin-stimulated pERK AlphaScreen; Potency, µM (doses to about 57.5 µM), inactives show at the top dose activity, negative = inhibition, most hits filed as inhibitors; 72,000 tested, 0.99% active; further: on the % scale 0 is the no-effect control and ±100 the full control effect; nearly all actives have a fitted effect of over 55% in size
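HEK293 cells stably expressing V1b receptor, preincubated 30 min at 37 °C with compound, then stimulated 5 min with 25 nM vasopressin. Phospho-ERK by AlphaScreen SureFire after 5 h RT; normalized to DMSO and vasopressin; AC50 by Hill fit.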
An asterisk follows results filed as active; u = inconclusive; x = not tested or not shown; [ ] = dose if it differs, or a comment. Compounds with a hit are over-represented: about 3.6% of the library has one in this group of screens. Unless noted, the call rests on the fitted dose curve; in most records, active means well fitted curve in the direction sought with a large enough effect; inconclusive means small, poorly fitted or top-dose-only effect, or another doubt; inactive means no such curve, though single readings can be large; an effect the other way counts as inactive or inconclusive. Potency means the concentration at half of the fitted maximal effect.

SMILES	IkB sig inh	CRE-bla Fsk	HEK293 cAMP cs	TSHR agonist	ERK AVP inh
COCCNC(=O)c1nn(-c2ccc(C)cc2)c(=O)c2c1c1ccccc1n2C	0%	x	x	x	x
CCn1c(=N)c(C(=O)OC)cc2c(=O)n3ccccc3nc21	-2%	10µM*	u	u	-14%
Cn1c(=O)c(-c2ccc(F)cc2)nc2cnc(Oc3ccccc3)nc21	-1%[11.4 µM]	-2%	u	u	8%
O=C(Nc1cccc(Cl)c1N1CCCC1)c1ccc(Br)o1	0%	25%	25µM*	u	24%
CSc1nc(C)c(C(=O)Nc2ccccc2)c(C)c1C#N	u	-12%	25µM*	u	25%
CN(C)C(=O)c1ccc(-c2nc(NCc3cccs3)c3ccccc3n2)cc1	-3%[11.4 µM]	u	u	u	-27%
Cc1cccc(CNc2ccnc(-c3ccccc3CN(C)C)n2)c1	-1%[11.4 µM]	0%	5µM*	u	31%
CCNc1ncc2nc(C)c(=O)n(CCC#N)c2n1	2%[11.4 µM]	13µM*	1%	-2%	u
O=c1c2ccccc2nc(SCc2cn3ccsc3n2)n1-c1ccccc1	1%	1.3µM*	u	u	-26%
C/C=C/Cn1c(SC)nc2c1c(=O)[nH]c(=O)n2C	u	10µM*	20%	5%	29%
O=C(CSc1nc2ccccc2n1-c1ccccc1)NCC1CCCO1 (stereo unspecified)	1%	13%	29%	6%	-10%
Cc1ccc(-n2nc(C(=O)NCc3ccco3)c3c4ccccc4n(C)c3c2=O)cc1	4%	10%	4µM*	u	-9%
COc1ccc(-c2nnc(SCc3ccccc3F)o2)cc1OC	0%	13µM*	u	u	-19%
N#CCSc1nnc(COc2cccc3ccccc23)n1-c1cccc(Cl)c1	u	u	27%	8%	-27%
Cn1c(=O)n(Cc2ccc(F)cc2)c(=O)c2c1nc1n2CCCN1C1CCCCC1	-1%	10µM*	-7%	-22%	-19%
Cc1ccc(-c2cc3nc(C)cc(NCc4ccco4)n3n2)cc1	u	13µM*	12%	5%	9%
Cc1ccc(Nc2nc(N3CCOCC3)nc(N3CCOCC3)n2)cc1	0%	-8%	0%	3%	-17%
Cc1ccc(Cl)cc1NC(=O)CCn1cccc1	x	x	2%	9%	x
N#Cc1ccc(COC(=O)c2ccc3c(=O)[nH]c(CN4CCOCC4)nc3c2)cc1	-1%	-10%	-12%	3%[11.4 µM]	10%
O=C(c1cnn2c(C(F)(F)F)cc(-c3ccc4c(c3)OCO4)nc12)N1CCCCC1	0%	1%	20µM*	u	-16%
O=c1cc(-c2ccccc2)oc2c1ccc1ccccc12	0%[11.4 µM]	u	32µM*	u	32µM*
CC(C)n1c(SCCCc2ccccc2)nc2c1c(=O)[nH]c(=O)n2C	6%	6.3µM*	6%	2%[11.4 µM]	x
Cc1ccc2oc(-c3cccc(NC(=O)C4CCCO4)c3)nc2c1 (stereo unspecified)	u	15%	23%	4%	-22%
CCn1c(=O)c(C(=O)NCc2ccc(OC)c(OC)c2)c(O)c2ccccc21	u	1.6µM*	u	u	-5%
COc1ccc(CNc2cc(C)nc3ncnn23)c(OC)c1	1%	25%	4µM*	u	-7%
SMILES	IkB sig inh	CRE-bla Fsk	HEK293 cAMP cs	TSHR agonist	ERK AVP inh
CCn1c2ccccc2c2nnc(SCc3ccccc3)nc21	u	3.2µM*	13%	x	14%
O=c1c(-c2nc3ccccc3o2)c2oc3ccccc3n2c2ccccc12	1%	4µM*	-20%	-15%	-6%
COc1ccc(-n2nnc3c(=O)n(Cc4cc(C)ccc4C)cnc32)cc1	1%	10%	u	u	8%
Cn1c(C(=O)N2CCCC(C(=O)NCc3cccs3)C2)cc2sccc21 (stereo unspecified)	7%	-4%	4%	25µM*	u
O=C(Cc1ccccc1)N1CCC(c2nc3ccccc3[nH]2)CC1	-1%	5%	3%	3%[11.4 µM]	9%
O=C(Cc1ccccc1)Nc1ccc(CN2CCOCC2)cc1	1%	5%	3%	0%	-10%
Cc1cccc(N2CCN(C(=O)CCNS(=O)(=O)c3ccc4c(c3)CCC(=O)N4)CC2)c1C	u	-10%	8%	28%	25µM*
c1nc2sc3c(c2c2nnnn12)CCCC3	u	u	8%	11%	u
COc1ccc(-n2c(=O)c(C)nc3cnc(N(C)C)nc32)cc1	0%[11.4 µM]	13µM*	22%	x	-1%
O=C1c2oc3ccc(F)cc3c(=O)c2C(c2cccc(O)c2)N1CCCN1CCOCC1 (stereo unspecified)	3%	-15%	2%	-2%	x
Cc1ccc(-n2nc(-c3ccccc3)c3cnc4cc5c(cc4c32)OCO5)cc1C	0%	x	x	x	x
Cc1noc(C)c1C(=O)N1CCC2(CCCN(c3ccccc3)C2)CC1	0%[11.4 µM]	-8%	11%	3%	-11%
CCOC(=O)C(C)Oc1cccc2c(=O)n(CC(=O)Nc3ccc4c(c3)OCCO4)ccc12 (stereo unspecified)	-2%	10µM*	u	u	x
O=c1c2ccccc2nc(SCc2nnc(-c3ccccc3)o2)n1-c1ccc(F)cc1F	4%	3%	u	u	u
Cn1c(C(=O)N2CCC(C(=O)NCCc3ccccc3)CC2)cc2sccc21	1%	x	x	x	x
C[C@H](CO)NC(=O)[C@@H]1C[C@H]1[C@@H](NP(=O)(c1ccccc1)c1ccccc1)c1ccccc1	x	-14%	16µM*	u	3%
COc1ccc(CNc2oc(COc3ccccc3)nc2C#N)cc1	x	x	6%	x	x
Cc1ccc(-c2nc3cnccn3c2Nc2ccc3c(c2)OCCO3)o1	-1%	u	-9%	-24%	u
CO[C@@H]1CC[C@@]2(C)[C@@H](CC[C@@]3(C)[C@H]2CC=C2[C@H]4CC(C)(C)[C@H](O)[C@@H](OC(C)=O)[C@]4(CO)[C@H](O)C[C@]23C)[C@@]1(C)CO (tested in a mixture with another compound)	u	u	2%[25.6 µM]	16µM*	u
O=C1CCC(=O)N1c1ccc(CSc2nnnn2C2CCCCC2)cc1	1%	3%	6%	3%	16µM*
Cc1cc(N2CCN(C(=O)c3ccco3)CC2)n2nc(C)c(-c3ccc(Cl)cc3)c2n1	0%	u	-2%	0%	0%
CC(C)CCn1c(NCCN(C)C)nc2c1c(=O)[nH]c(=O)n2C	1%	1%	-1%	7%	-9%
O=c1c(-c2cccs2)nc2cnc(Oc3ccccc3)nc2n1Cc1cccs1	-1%[11.4 µM]	u	18%	1%	13%
N#Cc1sc2nc3c(c(-c4cccnc4)c2c1N)CCC3	-3%	u	1%	26%	u
CCOC(=O)c1ccccc1NC(=O)CSc1nnc(COc2ccccc2)n1CC	u	4%	16µM*	u	-17%
Cc1cc(C)n2cc(CSc3nnc(-c4ccccc4)o3)nc2n1	0%	13µM*	6%	5%	-25%
